We go through seven compounds from PubChem BioAssay (EPA / NIEHS).

SMILES strings stand for the structures. Inconclusive results are not listed. The source made the active and inactive calls. Rule for the calls: active = hit-call score of the fitted dose curve at least 0.9, where 1 is the maximum; inconclusive = response in the unintended direction; inactive = score below 0.9.

Chain of Luciferin 4-monooxygenase (Photinus pyralis) (P08659 whole entry, looked up): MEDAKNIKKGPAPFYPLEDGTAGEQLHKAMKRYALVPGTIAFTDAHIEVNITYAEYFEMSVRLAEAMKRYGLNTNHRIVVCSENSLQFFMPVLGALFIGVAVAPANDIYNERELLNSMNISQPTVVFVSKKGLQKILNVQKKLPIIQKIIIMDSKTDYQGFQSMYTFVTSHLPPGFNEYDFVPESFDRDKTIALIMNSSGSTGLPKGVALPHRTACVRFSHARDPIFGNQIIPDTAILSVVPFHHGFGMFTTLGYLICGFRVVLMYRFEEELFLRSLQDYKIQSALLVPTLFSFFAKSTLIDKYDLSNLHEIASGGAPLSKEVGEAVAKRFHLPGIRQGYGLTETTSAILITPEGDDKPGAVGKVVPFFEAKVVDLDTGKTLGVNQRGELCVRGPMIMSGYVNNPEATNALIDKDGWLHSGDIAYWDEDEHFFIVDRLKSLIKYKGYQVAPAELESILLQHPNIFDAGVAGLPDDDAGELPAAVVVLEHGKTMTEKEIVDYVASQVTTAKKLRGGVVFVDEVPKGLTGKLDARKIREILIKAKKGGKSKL

In the assay the target is Luciferin 4-monooxygenase (Photinus pyralis) (UniProt P08659). Put plainly: CCTE_Simmons_QuantiLum_inhib_2: CCTE's Firefly Luciferase Inhibition Assay, Simmons Lab (AID 2283767).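 For AC50: potency for inhibitors that lower luciferase luminescence relative to DMSO.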 The method, boiled down:
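First, 5 ng purified luciferase in phosphate buffer with BSA is dispensed per well. Next, test chemicals (5 nM to 87.5 uM final, 0.5% DMSO) are added and incubated 30 min at 37C in darkness. Finally, luciferin reagent is injected and luminescence read kinetically.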
On to `CC(C)(O)c1coc(S(=O)(=O)NC(=O)Nc2c3c(cc4c2CCC4)CCC3)c1`, for which the result was inactive.
Turning to `CC(C)=CCC/C(C)=C\CO`, the compound was called inactive.
With `O=C(O)CCN(C1(C(=O)NO)CCCC1)S(=O)(=O)c1ccc(Oc2ccc(F)cc2)cc1`, the result was inactive.
`CCNc1ccccc1`: the result was inactive.
For the compound `CCn1nc(Cc2ccccc2)cc1C1CCN(C[C@H]2C[C@H](N(C)[C@@H](C(=O)O)C(C)C)C[C@@H]2c2cccc(F)c2)CC1`, the compound was classed as inactive.
As usually defined, the AC50 is the concentration at which the activity in the assay is half-maximal. Take `C[C@](N)(Cc1ccc(O)c(O)c1)C(=O)O`: the AC50 is 53.8 µM (active).
`CC(C)=CCCC(C)CCO` (configuration not stated): the call was inactive.
